# Source: PubChem BioAssay (Tox21)
# Results filed as inconclusive are left out. Values without a mark were called inactive. Active and inactive are the calls of the source. Calls follow the shape of the dose curve; as a rule, active = well fitted inhibition curve with a large enough effect in the signal ratio in the repeat runs (not every such curve was filed as active); inconclusive = weak or mixed curves, or effect the other way; inactive = no such curve, though single readings can be large or run the other way; the % refers to the signal ratio.
# Molecular target: Estrogen receptor beta (Homo sapiens) (UniProt Q92731)
# Sequence (Q92731 whole entry, looked up): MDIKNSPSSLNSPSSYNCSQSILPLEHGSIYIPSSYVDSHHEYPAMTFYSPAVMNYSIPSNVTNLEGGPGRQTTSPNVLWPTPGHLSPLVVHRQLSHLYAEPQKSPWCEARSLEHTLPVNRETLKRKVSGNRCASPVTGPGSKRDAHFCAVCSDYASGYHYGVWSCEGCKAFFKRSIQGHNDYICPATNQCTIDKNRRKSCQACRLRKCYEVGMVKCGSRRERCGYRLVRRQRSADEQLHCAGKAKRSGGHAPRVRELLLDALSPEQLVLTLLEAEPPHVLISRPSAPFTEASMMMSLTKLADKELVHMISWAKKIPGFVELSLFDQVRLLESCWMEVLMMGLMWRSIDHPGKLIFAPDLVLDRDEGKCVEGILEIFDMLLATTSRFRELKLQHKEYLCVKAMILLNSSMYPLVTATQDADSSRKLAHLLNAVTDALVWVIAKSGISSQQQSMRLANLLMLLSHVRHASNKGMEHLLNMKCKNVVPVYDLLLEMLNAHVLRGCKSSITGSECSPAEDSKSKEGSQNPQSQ
# Assay: qHTS assay to identify small molecule antagonists of the estrogen receptor beta (ER-beta) signaling pathway (AID 1259378)
# Conditions: ER-beta-UAS-bla HEK293T, beta-lactamase FRET ratio, 16 h; series mostly up to 92.4 µM; activity, negative = inhibition: at the top concentration
# From the text: National Center for Advancing Translational Sciences [NCATS]
# NIH Chemical Genomics Center [NCGC]
# U.S. Environmental Protection Agency [EPA]
# National Institutes of Environmental Health Sciences [NIEHS]
# National Toxicology Program [NTP]
# U.S. Food and Drug Administration [FDA]
# Estrogen receptor (ER), a nuclear hormone receptor, plays an important role in development, metabolic homeostasis and reproduction. Two subtypes of ER, ER-alpha and ER-beta, have similar expression patterns with some uniqueness in both types. Endocrine disrupting chemicals (EDCs) and their interactions with steroid hormone receptors like ER causes disruption of normal endocrine function. To identify the compounds that inhibit ER signaling, an ER-beta-UAS-bla GripTite cell line (Life Technologies, Madison, WI, USA) containing a beta-lactamase reporter gene under the control of an UAS response element was used to screen Tox21 10K compound library.
# Tox21 Assay Protocol Summary:
# ER-beta-UAS-bla HEK293T cells were dispensed at 2,000 cells/4 uL of assay medium containing 2% charcoal stripped FBS per well into black wall/clear-bottom 1536-well plates using a Multidrop Combi (ThermoFisher Scientific, Waltham, MA) dispenser. After the assay plates were incubated at a 37C and 5% CO2 for 6 hr, 23 nL of compounds dissolved in DMSO, positive controls or DMSO only was transferred to the assay plate by a Pintool station (Kalypsys, San Diego, CA), followed by addition of 1 uL (1nM as final concentration) of 17-beta-estradiol (E2) in assay medium using a BioRAPTR FRD (Flying Reagent Dispenser, Aurora Discovery, San Diego, CA). The plates were incubated at 37C and 5% CO2 for 16 hr. Then 1 uL of LiveBLAzerTM B/G FRET substrate was added using a Flying Reagent Dispenser, the plates were incubated at room temperature for 2 hours, and fluorescence intensity was measured by an Envision plate reader (PerkinElmer, Shelton, CT).
# % is scaled to controls: 0 for no effect and ±100 for the full control effect; potency is read from the fitted curve at half-maximal effect.
Structure (SMILES),"activity, negative = inhibition",Potency
CC(=O)C(Cl)C(=O)N(C)C (stereo not given),-10.2%,–
COc1cnc(OC)n2nc(NS(=O)(=O)c3c(OCC(F)F)cccc3C(F)(F)F)nc12,1.37%,–
CCOP(=O)(OCC)Oc1cc(C)nc(C(C)C)n1,-1.68%,–
Nc1ccc(N=Nc2ccccc2)cc1,–,21.7 µM (active)
C[C@H]1[C@H](c2ccc(Cl)cc2)SC(=O)N1C(=O)NC1CCCCC1,-30.4%,–
C=Cc1cccc(CCl)c1,9.66% [at 240 µM],–
C#CCO,17.9%,–
O=C(Cl)c1ccccc1F,-5.9%,–
CC(C)C(Nc1ccc(C(F)(F)F)cc1Cl)C(=O)OC(C#N)c1cccc(Oc2ccccc2)c1 (stereo not given),1.41%,–
C#CCC1=C(C)C(OC(=O)C2C(C=C(C)C)C2(C)C)CC1=O (stereo not given),–,60.7 µM (active)
COP(=S)(NC(C)C)Oc1ccc(C)cc1[N+](=O)[O-] (stereo not given),–,30.6 µM (active)
COC(=O)c1ccccc1S(=O)(=O)NC(=O)Nc1nc(C)nc(OC)n1,-21.8%,–
N#CSCc1ccccc1,3.42%,–
C=CC(=C)C,8.72%,–
Nc1nc(N)nc(Cl)n1,0.249%,–
CC(Cl)CCl (stereo not given),-2.41%,–
S=C=NCCc1ccccc1,–,30.7 µM (active)
C[N+]1(C)[C@@H]2CC[C@H]1CC(OC(=O)C(CO)c1ccccc1)C2 (stereo not given in full),22.8% [at 42.5 µM],–
CCOP(=S)(OCC)Oc1cc(C)nc(N(CC)CC)n1,-17.9%,–
CCCCCCC[CH2][Sn]([Cl])([Cl])[CH2]CCCCCCC,–,48.5 µM (active)

Structure (SMILES),"activity, negative = inhibition",Potency
CC(Cc1ccc(OCC(=O)O)cc1)NCC(O)c1csc(C(F)(F)F)n1 (stereo not given),11%,–
CC1CN1 (stereo not given),-7.91%,–
CCCCCON=O,10.3%,–
[O]=[Cr][O][Cr]=[O],-4.54%,–
CCC[CH2][Sn]([CH2]CCC)([O]C(C)=O)[O]C(C)=O,–,0.174 µM (active)
c1ccc2nc(N3CCNCC3)ccc2c1,-1.6% [at 42.5 µM],–
Oc1cccc(Cl)c1Cl,-1.47%,–
Cc1ccc2cc3c(ccc4ccccc43)c3c2c1CC3,-1.3% [at 42.5 µM],–
BrCC(Br)(Br)Br,-7.6%,–
COc1ccc(Cc2nccc3cc(OC)c(OC)cc23)cc1OC,1.04% [at 42.5 µM],–
CCC[CH2][Sn]([CH2]CCC)([CH2]CCC)[CH2]CCC,–,19.3 µM (active)
CCCCc1ccccc1,14.8%,–
Cc1ccc(C)c2ccccc12,-1.22%,–
CN1[C@@H]2CC[C@H]1CC(O)C2 (stereo not given in full),0.96%,–
CCNc1nc(NC(C)C(C)C)nc(SC)n1 (stereo not given),-0.728%,–
ClSC(Cl)(Cl)Cl,17.1%,–
Clc1ccc(C(Cl)(Cl)Cl)cc1Cl,-21.2%,–
Cc1cc(C2CC2)nc(Nc2ccccc2)n1,-17.6%,–
O=C(N[C@H]1N=C(c2ccccc2F)c2cccc3c2N(CC3)C1=O)c1cc2ccccc2[nH]1,-18.9% [at 42.5 µM],–
O=[N+]([O-])c1ccccc1-c1ccccc1,4.23%,–
